HCV inh – qHTS Assay for Inhibitors of Hepatitis C Virus (HCV). Huh7.5.1 HCVcc-Cre infection, luciferase reporter, 44 h. Potency, µM (series often up to 41.8 µM), for inactives: at the highest dose activity change, negative = inhibition, hits mostly inhibitors. 340,000 tested, 3.4% active; note: potency is the fitted concentration of half-maximal effect
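Cells (1,000/well) were plated 4 h before compound, then infected with HCVcc-Cre virus (~0.5 moi). After 44 h further culture, infection was read as luciferase luminescence following a 15 min substrate incubation at room temperature.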
Pf growth 96h – Primary qHTS for delayed death inhibitors of the malarial parasite plastid, 96 hour incubation; P. falciparum luciferase reporter growth, 96 h; 320,000 tested, 6.9% active; Potency, µM (titrated, usually from 28.7 µM), inactives show top-dose activity change, negative = inhibition, usual class: inhibitors; note: potency is the fitted concentration of half-maximal effect
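Luminescence readout: decreased luciferase signal marks inhibited growth of reporter-expressing P. falciparum in infected red cells (2% hematocrit, 0.05% parasitemia final), exposed to compound two generations (96 h, 37 C, 5% CO2).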
HCMV inh – qHTS Assay for inhibitors of the human cytomegalovirus (HCMV); 410,000 tested, 4.5% active; activity change, negative = inhibition, % at 57.5 µM; HFF cells, HCMV-luciferase reporter, 72 h; active compounds read low; in the data active = activity change below about -60%; inconclusive = no clear call, values can overlap the other calls; inactive = above about -39%
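Screen run at 2 compound doses on HFFs infected with reporter HCMV, MOI 1 PFU/cell. Luciferase activity from cell lysates at 72 h post infection gave inhibition relative to buffer-only and Salinomycin wells.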
Pf growth 48h – Primary qHTS for delayed death inhibitors of the malarial parasite plastid, 48 hour incubation. P. falciparum luciferase growth in erythrocytes, 48 h. Potency, µM (top dose mostly 28.7 µM), inactives show at the top dose activity change, negative = inhibition, usual class: inhibitors. 310,000 tested, 5.9% active. AID 504832, 2011; note: potency is the fitted concentration of half-maximal effect
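First compound was added to culture medium, then infected red cells at 0.1% parasitemia and 2% hematocrit (final). After incubation at 37 C under 5% CO2, luciferase detection reagent was dispensed and light output recorded.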
Starred values were filed as active, the others as inactive; ? = inconclusive; / = not tested or not shown; + = active, no number. A selection: hits, their analogues and other compounds. The true share with any hit is near 13%. Unless noted, calls come from the whole dose curve; as a rule, active = well fitted inhibition curve with a large enough effect; inconclusive = small, poorly fitted or top-dose-only effect, or another doubt; inactive = no such curve, though single readings can be large or run the other way. % is set by controls: 0 for no effect and ±100 for the full control effect.

SMILES	HCV inh	Pf growth 96h	HCMV inh	Pf growth 48h
Cc1ccc(C(=O)Nc2ccc3c(c2)CCC3)cc1	-26%	?	-74*	98%
Cc1ccc(C(=O)NCCNc2ncc(C(F)(F)F)cc2Cl)cc1[N+](=O)[O-]	-16%	7.4µM*	34	?
O=C(COC(=O)CNC(=O)c1ccco1)NCCN1C(=O)CSC1=O	-4%	-14%	-62*	11%
COc1cccc(N2CCN(C(=O)c3cc4c(=O)n(Cc5cccs5)ccc4nc3C)CC2)c1	/	/	2	/
COc1ccc(Cc2nnc(SCC(=O)c3c(N)n(C4CC4)c(=O)[nH]c3=O)o2)cc1	-1%	?	11	?
CCC[C@H]1[C@@H](NC(=O)Nc2cc(Cl)cc(Cl)c2)CC[C@@]23CCCN2C(=O)CCC[C@@H]13	/	/	-27	/
Cc1ccc(C)c(N2CCN(C(=O)Nc3ccc4c(c3)N(C)C(=O)CS4)CC2)c1	10µM*	35%	-16	?
O=P(c1ccccc1)(c1nc2ccccc2s1)N1CCOCC1 (configuration not stated)	2%	/	-14	-11%
O=C(Nc1ccccc1)N(CCc1nc2ccccc2[nH]1)C1CCCC1	/	16%	49	-19%
CC(=O)CCC(=O)NC1CCCc2c1cnn2-c1ccc(C(C)(C)C)cc1 (configuration not stated)	?	-32%	?	9%
COC(=O)c1ccc2nc(-c3ccco3)c(Cc3ccccc3OC)n2c1	/	/	9	/
O=C(Nc1ccc(Cl)c(S(=O)(=O)N2CCOCC2)c1)c1ccc2c(c1)OCCO2	10µM*	?	-62*	13µM*
N#Cc1c(N2CCCC2)nc(N)c2c(N)nc(N3CCCC3)cc12	?	?	56	?
Cc1c(C(=O)Nc2cccc(C#N)c2)sc2nc3n(c(=O)c12)CCCCC3	/	/	-20	/
CCC(C)Sc1cccc(-c2nc3ccc(Cl)cn3c2NCc2ccccc2)c1 (configuration not stated)	22%	10µM*	/	9.3µM*
O=C1c2cccc(OCc3ccc(F)cc3)c2CCN1Cc1ccc(F)cc1	6.3µM*	?	-82*	?
CN(Cc1ccc(C(C)(C)C)cc1)C(=O)C1CSC2(C)CCC(=O)N12 (configuration not stated)	-21%	?	42	?
COc1ccc(C(=O)/C(=C\N(C)C)n2nc(C)cc2C)cc1	10%	26%	-18	12%
COc1cc(CN2CCCC(C(=O)c3ccccc3SC)C2)cc(OC)c1 (configuration not stated)	11µM*	12µM*	-16	0%
O=C(Cn1c(=O)c2sccc2n(Cc2ccc([N+](=O)[O-])cc2)c1=O)NCCc1ccccc1	?	?	-73*	0%
CC(CCc1ccc(O)cc1)NCCC(c1ccccc1)c1ccccc1 (configuration not stated)	14µM*	?	-10	?
COc1ccc(S(=O)(=O)Nc2cc(C(=O)NCCCOC(C)C)ccc2N2CCOCC2)cc1	-9%	?	-8	1%
CC(C)(C)OC(=O)N1CCC(c2nnc(SCc3ccccc3)o2)CC1	/	/	0	/
O=C(Cn1ccnc1)c1ccc(Cl)cc1	19%	-21%	-14	-5%
COc1cc(C2C3=C(COC3=O)Oc3cc4c(cc32)OCO4)cc(OC)c1OC(C)=O (configuration not stated)	4%	/	-69*	/
SMILES	HCV inh	Pf growth 96h	HCMV inh	Pf growth 48h
CC(C)CC(NS(=O)(=O)c1ccccc1)C(=O)O (configuration not stated)	5%	/	-11	-7%
COc1ccc(-n2cc(CNCCc3cnc[nH]3)c(-c3cccc(F)c3)n2)cc1	?	?	-30	1.7µM*
COc1cc(Nc2cc3c(cn2)nc(-c2ccco2)n3C)cc(OC)c1OC	/	/	11	/
COc1ccc(NC(=O)c2oc3c(c2C)-c2nn(Cc4ccccc4Cl)cc2CC3)cc1OC	/	/	-64*	/
CC(C)(C)NC(=O)C1C(c2ccc(C(F)(F)F)cc2)=Nc2ccccc2N1C(=O)c1cccc2ccccc12 (configuration not stated)	/	/	16	/
CN(NS(=O)(=O)c1ccc(Br)cc1)c1nc(C(F)(F)F)nc2ccccc12	-15%	13%	-64*	0%
Cc1ccc(S(=O)(=O)N(C)C)cc1NC(=O)c1cc(C(C)(C)C)nn1Cc1ccccc1	5.6µM*	7.4µM*	-25	?
COc1cccc(NC(=S)NN2CCN(C)CC2)c1	-10%	33%	-4	161%
CSc1ccc(CN(C)C(=O)CNC(=O)c2ccc3c(c2)OCO3)cc1	-4%	8.3µM*	-22	4.1µM*
CCN1C(=O)c2ccccc2Sc2ccc(NC(=O)Nc3ccc(C(C)=O)cc3)cc21	/	/	-26	/
COc1ccc(Cl)cc1NC(=O)c1cc2c(=O)n3ccccc3nc2s1	/	/	-8	/
CCOC(=O)c1ccc2c(c1)N(C(CC)C(=O)Nc1ccccc1OC)C(=O)c1ccccc1S2 (configuration not stated)	/	/	-6	/
S=C(c1cn(CCOc2ccccc2)c2ccccc12)N1CCCC1	11µM*	?	1	12µM*
CCCCn1c(-c2cccnc2)n[nH]c1=S	3%	2.6µM*	-22	-1%
O=C(CSc1nc(-c2cccs2)nc2cc(=O)[nH]n12)Nc1ccccc1Cl	/	/	-11	/
Cc1ccc(NC(=S)N=Nc2c(O)n(C)c3ccc(S(=O)(=O)N4CCOCC4)cc23)cc1	?	?	-77*	2.6µM*
O=C(CNC(=O)c1ccccc1)Nc1ccc(Br)cc1C(=O)c1ccccc1	?	16%	-4	-10%
CCOC(=O)c1c(C)[nH]c(C)c1S(=O)(=O)N1CCCC(C(=O)NCc2cccc(OC)c2)C1 (configuration not stated)	/	/	-1	/
CCC(c1nnnn1-c1ccc2c(c1)OCCO2)N1CCN(C/C=C/c2ccccc2)CC1 (configuration not stated)	/	/	-31	/
CCc1ccc(-n2c(=O)c3c4c(sc3n(Cc3ccccc3C#N)c2=O)CCC4)cc1	/	/	11	/
Cc1ccc(CNC(=O)CCn2cnc3ccccc3c2=O)cc1	/	/	14	/
COC(=O)c1ccc2nc(NC(=O)CN3C(=O)CCC3=O)sc2c1	0%	0.83µM*	44	0%
COC(=O)c1cn(CCOc2ccccc2)c2ccccc12	13µM*	/	105	-16%
Fc1ccccc1N1CCN(c2ncnc3nc[nH]c23)CC1	7%	11%	?	12%
N#Cc1cc2c(nc1SCC(=O)Nc1ccc(Cl)cc1)C1CCN2CC1	2.8µM*	1%	-91*	13µM*
O=c1[nH]c2ccccc2c2ccccc12	14µM*	43%	16	11%
Cc1ccc(S(=O)(=O)N2C[C@@H](C)[C@]3(C2)[C@H](O)[C@H](OC(=O)Nc2cccs2)C[C@H]2C(=O)N(c4ccccc4)C(=O)[C@H]23)cc1	/	/	-104*	/
COc1cccc(S(=O)(=O)NCc2ccc(C(=O)Nc3ccc(Cl)cc3)cc2)c1	?	1%	?	-9%
O=C(Nc1ccc(Cl)c(S(=O)(=O)N2CCOCC2)c1)c1ccc(OCC2CCCO2)cc1 (configuration not stated)	?	4.1µM*	/	12µM*
